Values joined by “and” are separate entries in the source; they are usually repeats but may differ in a detail not shown here. Equal entries are not always repeated. Screen size: about 5,500 compounds; about 2,000 (36%) were called active. Roughly 18% stayed inconclusive and do not appear here. No stated cut-off is given here; in the data, active means normalized growth mostly below about 0.91 (no sharp cut-off); inconclusive means no clear call, values can overlap the other calls; inactive means mostly above about 0.92. Some of the results follow.
Assay: chemical genetic growth profiling, strain panel (AID 1159580);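 further: tested at 20 µM; growth read once vehicle control cultures reached saturation at 30 °C; 1 = growth at the plate median or of vehicle wells; lower values mean less growth of the strain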
Details: growth OD

Measured: normalized growth

CCC(C(N)=O)c1ccccc1 (configuration not stated)
inactive: S. cerevisiae deletion strains, locus YAL013W, strain DEP1, active compounds read low 1.02 | S. cerevisiae deletion strains, locus YBR021W, strain FUR4, active compounds read low 1.04 | S. cerevisiae deletion strains, locus YBR229C, strain ROT2, active compounds read low 0.999 | S. cerevisiae deletion strains, locus YCL029C, strain bik1, active compounds read low 0.992 | S. cerevisiae deletion strains, locus YDL035C, strain GPR1, active compounds read low 1.03 | S. cerevisiae deletion strains, locus YDL074C, strain BRE1, active compounds read low 1.04 | S. cerevisiae deletion strains, locus YDL101C, strain DUN1, active compounds read low 1.01 | S. cerevisiae deletion strains, locus YDL134C, strain PPH21, active compounds read low 1 | S. cerevisiae deletion strains, locus YDL185W, strain tfp1, active compounds read low 0.997 | S. cerevisiae deletion strains, locus YDL192W, strain arf1, active compounds read low 1 | S. cerevisiae deletion strains, locus YDR101C, strain arx1, active compounds read low 0.986 | S. cerevisiae deletion strains, locus YDR150W, strain NUM1, active compounds read low 1 | S. cerevisiae deletion strains, locus YDR162C, strain NBP2, active compounds read low 1.03 | S. cerevisiae deletion strains, locus YDR318W, strain mcm21, active compounds read low 0.998 | S. cerevisiae deletion strains, locus YDR388W, active compounds read low 0.999 | S. cerevisiae deletion strains, locus YDR502C, strain sam2, active compounds read low 1.01 | S. cerevisiae deletion strains, locus YEL061C, strain CIN8, active compounds read low 1.02 | S. cerevisiae deletion strains, locus YER110C, active compounds read low 0.987 | S. cerevisiae deletion strains, locus YER155C, strain BEM2, active compounds read low 0.998 | S. cerevisiae deletion strains, locus YER167W, strain BCK2, active compounds read low 1.01 | S. cerevisiae deletion strains, locus YGL078C, strain dbp3, active compounds read low 1 | S. cerevisiae deletion strains, locus YGL086W, strain mad1, active compounds read low 0.997 | S. cerevisiae deletion strains, locus YGL248W, strain PDE1, active compounds read low 1 | S. cerevisiae deletion strains, locus YGR078C, strain PAC10, active compounds read low 1.03 | S. cerevisiae deletion strains, locus YGR135W, strain pre9, active compounds read low 1 | S. cerevisiae deletion strains, locus YGR229C, strain SMI1, active compounds read low 1.01 | S. cerevisiae deletion strains, locus YGR252W, strain gcn5, active compounds read low 1.11 | S. cerevisiae deletion strains, locus YHR030C, strain SLT2, active compounds read low 1.01 and 0.954 | S. cerevisiae deletion strains, locus YHR079C, strain IRE1 (second series), active compounds read low 0.99 | S. cerevisiae deletion strains, locus YHR079C, strain IRE1, active compounds read low 0.992 | S. cerevisiae deletion strains, locus YHR094C, strain hxt1, active compounds read low 0.982 | S. cerevisiae deletion strains, locus YHR129C, strain ARP1, active compounds read low 1 | S. cerevisiae deletion strains, locus YHR200W, strain rpn10, active compounds read low 1.01 | S. cerevisiae deletion strains, locus YIL066C, strain RNR3, active compounds read low 1.01 | S. cerevisiae deletion strains, locus YIL073C, strain SPO22, active compounds read low 0.946 | S. cerevisiae deletion strains, locus YIL125W, strain kgd1, active compounds read low 1.01 | S. cerevisiae deletion strains, locus YIR030C, strain dcg1, active compounds read low 0.998 | S. cerevisiae deletion strains, locus YJL095W, strain BCK1, active compounds read low 1.03 and 0.98 | S. cerevisiae deletion strains, locus YJL134W, strain LCB3, active compounds read low 1.01 | S. cerevisiae deletion strains, locus YJL168C, strain set2, active compounds read low 0.981 | S. cerevisiae deletion strains, locus YJL187C, strain SWE1 (second series), active compounds read low 1.01 | S. cerevisiae deletion strains, locus YJR043C, strain POL32, active compounds read low 1.04 | S. cerevisiae deletion strains, locus YJR066W, strain TOR1, active compounds read low 0.899 | S. cerevisiae deletion strains, locus YJR075W, strain HOC1, active compounds read low 1.01 | S. cerevisiae deletion strains, locus YKL009W, strain mrt4, active compounds read low 1.02 | S. cerevisiae deletion strains, locus YKL068W, active compounds read low 0.998 | S. cerevisiae deletion strains, locus YKL085W, strain MDH1 (second series), active compounds read low 1 | S. cerevisiae deletion strains, locus YKL085W, strain MDH1, active compounds read low 1 | S. cerevisiae deletion strains, locus YKL190W, strain CNB1, active compounds read low 1.02 | S. cerevisiae deletion strains, locus YKR001C, strain vps1, active compounds read low 0.989 | S. cerevisiae deletion strains, locus YLR039C, strain RIC1, active compounds read low 1.04 | S. cerevisiae deletion strains, locus YLR058C, strain SHM2, active compounds read low 1.01 | S. cerevisiae deletion strains, locus YLR102C, strain apc9, active compounds read low 0.983 | S. cerevisiae deletion strains, locus YLR113W, strain HOG1, active compounds read low 1.01 | S. cerevisiae deletion strains, locus YLR262C, strain YPT6, active compounds read low 1.04 | S. cerevisiae deletion strains, locus YLR268W, strain sec22, active compounds read low 1.01 | S. cerevisiae deletion strains, locus YLR330W, strain CHS5, active compounds read low 1.01 | S. cerevisiae deletion strains, locus YLR342W, strain FKS1 (second series), active compounds read low 1.02 | S. cerevisiae deletion strains, locus YLR371W, strain rom2, active compounds read low 0.984 | S. cerevisiae deletion strains, locus YLR418C, strain cdc73, active compounds read low 1.06 | S. cerevisiae deletion strains, locus YML016C, strain PPZ1, active compounds read low 1.01 | S. cerevisiae deletion strains, locus YML032C, strain rad52, active compounds read low 1.01 | S. cerevisiae deletion strains, locus YML124C, strain tub3, active compounds read low 0.994 | S. cerevisiae deletion strains, locus YMR078C, strain ctf18, active compounds read low 0.996 | S. cerevisiae deletion strains, locus YMR223W, strain ubp8, active compounds read low 0.986 | S. cerevisiae deletion strains, locus YMR263W, strain SAP30, active compounds read low 1.02 | S. cerevisiae deletion strains, locus YMR307W, strain GAS1, active compounds read low 1.1 | S. cerevisiae deletion strains, locus YNL067W, strain RPL9B, active compounds read low 1.04 | S. cerevisiae deletion strains, locus YNL128W, strain TEP1, active compounds read low 1.02 | S. cerevisiae deletion strains, locus YNL153C, strain GIM3, active compounds read low 1.01 | S. cerevisiae deletion strains, locus YNL183C, strain NPR1, active compounds read low 0.903 | S. cerevisiae deletion strains, locus YNL233W, strain BNI4, active compounds read low 1.01 | S. cerevisiae deletion strains, locus YNL250W, strain rad50, active compounds read low 1 | S. cerevisiae deletion strains, locus YNL271C, strain bni1, active compounds read low 1 | S. cerevisiae deletion strains, locus YNL298W, strain CLA4, active compounds read low 1.01 | S. cerevisiae deletion strains, locus YNL307C, strain MCK1, active compounds read low 1.01 | S. cerevisiae deletion strains, locus YNL322C, strain KRE1, active compounds read low 1.01 | S. cerevisiae deletion strains, locus YNR052C, strain pop2, active compounds read low 0.984 | S. cerevisiae deletion strains, locus YOL006C, strain TOP1, active compounds read low 1.06 | S. cerevisiae deletion strains, locus YOL012C, strain htz1 1.05 | S. cerevisiae deletion strains, locus YOL147C, strain pex11, active compounds read low 0.988 | S. cerevisiae deletion strains, locus YOR061W, strain CKA2, active compounds read low 1.01 | S. cerevisiae deletion strains, locus YOR069W, strain VPS5, active compounds read low 1.01 | S. cerevisiae deletion strains, locus YOR136W, strain idh2, active compounds read low 1 | S. cerevisiae deletion strains, locus YOR144C, strain elg1, active compounds read low 0.997 | S. cerevisiae deletion strains, locus YOR184W, strain ser1, active compounds read low 1 | S. cerevisiae deletion strains, locus YOR231W, strain MKK1, active compounds read low 0.95 | S. cerevisiae deletion strains, locus YOR316C, strain cot1, active compounds read low 0.988 | S. cerevisiae deletion strains, locus YPL055C, strain LGE1, active compounds read low 1.05 | S. cerevisiae deletion strains, locus YPL241C, strain CIN2, active compounds read low 1.01 | S. cerevisiae deletion strains, locus YPL256C, strain CLN2, active compounds read low 0.962 | S. cerevisiae deletion strains, locus YPR119W, strain clb2, active compounds read low 0.986 | S. cerevisiae deletion strains, locus YPR141C, strain kar3, active compounds read low 1.01 | S. cerevisiae deletion strains, locus YPR163C, strain tif3, active compounds read low 0.999 | S. cerevisiae deletion strains, locus YPR167C, strain met16, active compounds read low 0.999 | S. cerevisiae deletion strains, strain wtn01, active compounds read low 1 | S. cerevisiae strains, strain wild type, active compounds read low 1.01

From PubChem BioAssay AID1159580 (chemical genetic matrix, 2015)
